Measurements published in ChEMBL document CHEMBL4513216, “Probing the Open Global Health Chemical Diversity Library for Multistage-Active Starting Points for Next-Generation Antimalarials” (ACS Infect Dis, 2020).
Among all 69,000 compounds or so, about 8,600 (12%) showed an effect of 50% or more. The sample as a whole holds a higher share of strong results than the screen did.

tested on: Plasmodium berghei; test: Screen against P. berghei liver stage (PbLuc), transformed with Luciferase, at 10uM; format: functional, HepG2; conditions: tested at 10 uM

Going from `CS(=O)(=O)Cc1noc(CN(Cc2ccco2)c2ccccc2)n1` to `CN(Cc1nc(CS(C)(=O)=O)no1)c1ccccc1`, the INHIBITION falls from 54.4% to 19.7%.

Going from `COCCN(Cc1ccco1)Cc1nc(-c2ccccc2)no1` to `Cc1noc(C)c1CN1C[C@@H](N(C)Cc2ccco2)[C@H]2OCCC[C@H]21`, the INHIBITION rises from -10.1% to 20.6%.

Compared with `O=C(NCCNc1ncccn1)C1CCN(C(=O)c2ccoc2)CC1`, `CCC[C@H]1CN(c2nc(CO)cs2)C[C@@H]1NC(=O)C1CCC1` is higher in INHIBITION: -2.53% for the first, 48.2% for the second.

First: CC1(C)OC(=O)N(CCCC(=O)c2ccc(F)cc2)C1=O
Second: CNC(=O)[C@H]1C[C@@H]2CN(S(=O)(=O)c3ccc(F)cc3)C[C@@H]2N1C
The INHIBITION of the first is lower: -4.12% for the first, 35.8% for the second.

First: CN(C)C(=O)CCC[S+]([O-])Cc1ccc(F)c(F)c1 (configuration not stated)
Second: CN(C)C(=O)CCC[S+]([O-])Cc1ccc(Cl)c(Cl)c1 (configuration not stated)
The INHIBITION of the first is lower: 31.5% for the first, 57.3% for the second.

Going from `CN(C)C(=O)CNC(=O)c1ccc(Cl)cc1F` to `CN(C)C(=O)CCNC(=O)NCc1ccc(Br)cc1Cl`, the INHIBITION rises from -12.6% to 47.6%.

Compared with `COCC(=O)N(C)Cc1ccc(Cl)c(Cl)c1`, `CN(C)C(=O)CCC[S+]([O-])Cc1cc(Cl)ccc1Cl` (configuration not stated) is higher in INHIBITION: -11.1% for the first, 57.3% for the second.

First: CC(C)CCN1CCc2cc(C(=O)N(C)C)c(NCC3CC3)nc2CC1
Second: Cc1ccc2c(c1)[C@@H](CC(=O)N1CCN(C)CC1)CCO2
The INHIBITION of the first is lower: -35% for the first, -12.2% for the second.

First: CC(=O)N[C@@H]1CN(C(=O)c2cc3sccc3[nH]2)C[C@H]1c1ccc(C)o1
Second: CC(=O)N[C@@H]1CN(C(=O)c2cc3ccccc3[nH]2)C[C@H]1c1ccc(C)o1
The INHIBITION of the first is lower: -7.94% for the first, 61.2% for the second.

First: Cc1nc(O)cc(CN2C[C@H](NC(=O)C3CCCC3)[C@@H](C3CC3)C2)n1
Second: O=C(N[C@H]1CN(c2nc(CO)cs2)C[C@@H]1C1CC1)C1CCCCC1
The INHIBITION of the first is lower: -69.6% for the first, 50.4% for the second.

Compared with `CCc1nnc(N2C[C@@H](NC(C)=O)[C@H](c3ccc(C)o3)C2)s1`, `CC(=O)N[C@@H]1CN(c2nc(CO)cs2)C[C@H]1c1ccc(C)o1` is higher in INHIBITION: 44.3% for the first, 65.6% for the second.

First: CC(=O)N[C@@H]1CN(C(=O)c2ccc[nH]2)C[C@H]1c1ccc(C)o1
Second: CC(=O)N[C@@H]1CN(c2nc(C(N)=O)cs2)C[C@H]1c1ccc(C)o1
The INHIBITION of the first is higher: 45.1% for the first, 35% for the second.

First: Cc1ccccc1C1CN(c2cnn(C)c(=O)c2Cl)CCO1 (configuration not stated)
Second: Cc1cnc(N2C[C@H]3CN(Cc4csc(C)n4)C(=O)[C@H]3C2)nc1
The INHIBITION of the first is lower: -3.35% for the first, 31.4% for the second.

Work on `CCOC(=O)[C@]12CCCN(Cc3ccco3)C[C@H]1CN(S(C)(=O)=O)C2` yielded an INHIBITION of 6.67%.
